TNFa cytotox: HUVEC cytotoxicity counter-screen, TNF alpha stimulated; cell count reduction, % at 2 µM; 93,000 compounds, 0.17% hits; AID 848; HUVEC TNFalpha-stimulated, Hoechst cell count, imaging;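 active = cell count reduction exceeding the screen mean by over 5 SD, scaled to untreated wells per plate, cut at about 78% in these data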;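 note: cells counted after 24 h of TNF alpha exposure following the 1 h pretreatment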
E-sel TNF inh: TNF alpha driven E-selectin expression inhibition; 120,000 compounds, 0.71% hits; inhibition, % at 2 µM; HUVEC TNFa-induced E-selectin immunofluorescence, high content; AID 1246;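 active = inhibition above the batch mean plus 3 SD, and confirmed as a hit on visual image review, cut at about 43% in these data; inconclusive = passes the inhibition cutoff but fails visual image review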;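 note: 0% = TNF-stimulated DMSO wells and 100% = unstimulated control wells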
cytoskel mod: alters cytoskeleton assembly in HUVEC cells; HUVEC TNFa F-actin phalloidin imaging, high content; inhibition, % at 2 µM; 91,000 compounds, 0.18% hits; AID 836;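 active = inhibition above the batch mean plus 3 SD and confirmed as a hit by visual image inspection, cut at about 30% in these data, passing the limit was not always enough; inconclusive = above the inhibition threshold but rejected on visual inspection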
VCAM1 TNFa inh: reduces TNF alpha induced VCAM1 expression in HUVEC; AID 802; inhibition, % at 2 µM; HUVEC TNFa-induced VCAM-1 immunofluorescence, high-content imaging; 95,000 compounds, 0.48% hits;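 active = inhibition above the batch mean plus 3 SD, with images confirmed as a hit by eye, cut at about 37% in these data; inconclusive = inhibition above that limit but hit not confirmed in images; inactive = inhibition not above that limit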;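 note: 0% = TNF-stimulated DMSO wells and 100% = unstimulated control wells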
* marks the source's active call; other numbers are inactive results; ? = inconclusive; / = not tested or not shown. Compounds with a hit are over-represented: about 1% of the library has one in this group of screens.

SMILES | TNFa cytotox | E-sel TNF inh | cytoskel mod | VCAM1 TNFa inh
O=C(NCCCN1CCOCC1)C(=O)NCc1ccccc1Cl | / | -15.7 | / | /
Cc1ccc(C(=O)NCC2CCCO2)cc1N1CCCC1=O (centres undefined) | -59.1 | 66.1* | 2.1 | -33.1
COC1(c2ccccc2)NC(=S)NN=C1c1ccccc1 (centres undefined) | 100.0* | 3.2 | ? | ?
O=C1c2cccc(OCC(=O)N3CCCc4ccccc43)c2CCN1Cc1ccccc1 | / | 56.4 | / | /
O=C(NC1(C(F)(F)F)NC(=O)N(Cc2ccccc2)C1=O)c1cccs1 (centres undefined) | -12.1 | -36.1 | -7.6 | 6.1
Brc1ccc(C2=CC(c3cccs3)n3ncnc3N2)cc1 (centres undefined) | 14.9 | 99.9* | -1.0 | 3.7
COC(=O)CCc1nc2ccccc2[nH]c1=O | -29.7 | -9.5 | -2.7 | 16.8
CCOC(=O)N1CCN(C(=O)C(C)(C)Oc2ccc(Cl)cc2)CC1 | -35.6 | / | 6.5 | 11.6
COc1cccc(OCC(=O)O)c1 | / | -19.6 | / | /
COc1ccc(CCNC(=O)CSc2ccsc2[N+](=O)[O-])c(OC)c1 | / | 7.1 | / | /
O=C(c1cccc(S(=O)(=O)N2CCc3ccccc3C2)c1)N1CCN(c2ccc(O)cc2)CC1 | / | -13.4 | / | /
Cc1nn(-c2ccccc2)c2nc3c(cc12)C(=O)CCC3 | / | -27.7 | / | /
C/C(Cl)=C\Cn1c(NCCCn2ccnc2)nc2c1c(=O)n(C)c(=O)n2C | 89.1* | / | -35.4 | 87.5*
O=C(O)/C=C/c1ccc2ccccc2n1 | -5.9 | 85.0* | -5.2 | 3.4
O=C(OCn1ncc(Cl)c(Cl)c1=O)c1ccccc1Cl | 19.5 | 99.9* | -21.1 | 17.3
CCN(CC)CCN1C(=O)C(=O)/C(=C(/O)c2cnn(-c3ccccc3)c2C)C1c1ccc(C)o1 (centres undefined) | 7.6 | 5.1 | -14.9 | -10.5
O=Cc1cnc(N2CCOCC2)nc1 | / | -3.3 | / | /
O=C(CS(=O)c1ccc(C(F)(F)F)cc1[N+](=O)[O-])Oc1ccccc1 (centres undefined) | 20.4 | 83.8* | 29.0 | 88.0*
CC1=CC(C)(C)N(S(=O)(=O)c2ccc(C)cc2)c2cc(C)ccc21 | 58.0 | 15.8 | 4.4 | 38.2*
O=C(c1ccco1)N1c2ccccc2Sc2ccccc21 | 4.0 | -1.5 | -3.9 | 0.2
CCN(CC)CCOCCOc1cc(C)c(Cl)c(C)c1 | 3.5 | 8.3 | -13.1 | 15.9
CCOC1=NC(C(=O)O)c2ccccc2/C(=C(/C)Cl)N1 (centres undefined) | 54.3 | / | -12.4 | 92.4*
O=C(N/N=C1/CCS(=O)(=O)c2ccc(F)cc21)c1ccccn1 | / | 81.3* | / | /
CCCCCC(=O)N/N=C(\C)c1ccc(N2CCCCC2)cc1 | / | -12.7 | / | /
O=C(CN1CCN(Cc2ccccc2Cl)C1=O)NCc1ccco1 | -22.7 | 63.5* | 11.1 | 4.2
SMILES | TNFa cytotox | E-sel TNF inh | cytoskel mod | VCAM1 TNFa inh
CCOC(=O)Cn1nnnc1CN(CCc1ccccc1)Cc1cc2cc(CC)ccc2[nH]c1=O | 83.4* | 19.2 | / | ?
O=S(=O)(Nc1ccc(-n2cccc2)cc1)c1ccccc1 | 26.3 | 36.4 | -24.6 | 39.5*
O=C(NC1CC1)C1CCN(c2ncnc3c2sc2cccc(F)c23)CC1 | -5.3 | 13.0 | -21.0 | -2.0
CN(C)c1cccc(C(=O)N/N=C/c2ccsc2)c1 | / | -1.9 | / | /
Fc1ccc(C2=CC(c3ccco3)n3ncnc3N2)cc1 (centres undefined) | / | 4.3 | / | /
CCOC(=O)N1CCN(C(=O)CN(C2CCCCC2)S(=O)(=O)c2c(C)cc(C)cc2C)CC1 | -4.6 | -12.8 | 3.8 | -1.4
CC(OC(=O)Cc1c(F)cccc1Cl)C(=O)NCCC1=CCCCC1 (centres undefined) | / | -13.7 | / | /
Cc1ccc(OCc2ccoc2C(=O)O)cc1C | -7.0 | -22.8 | -7.4 | 96.6*
CCCNC(=O)CC1C(=O)N(Cc2ccccc2)C(C)c2nc3ccccc3n21 (centres undefined) | 10.5 | 11.5 | -4.1 | -7.6
Nc1ccc(Nc2ccncc2[N+](=O)[O-])cc1 | -10.6 | -26.7 | 7.8 | 9.0
COc1cccc(-n2nc(-c3ccnn3-c3ccc(C)cc3)c(=O)n(C)c2=O)c1 | -14.3 | 4.5 | / | 3.2
Cc1ccccc1CN1C(=O)C2(OCCCO2)c2ccccc21 | -29.6 | -5.4 | 64.5* | 4.7
O=C(Cn1cncn1)NCc1ccccc1Br | -16.9 | -20.9 | 23.7 | -1.3
O=C(c1cccnc1)N1CCN(c2c(Cl)cccc2[N+](=O)[O-])CC1 | -42.4 | 10.3 | -17.3 | -5.0
Cc1nc([N+](=O)[O-])c(Br)n1CC(=O)c1ccc(Br)cc1 | -17.7 | 24.2 | -13.3 | 40.1*
COc1cc(C(=O)N(Cc2ccco2)Cc2cc3ccccc3[nH]c2=O)cc(OC)c1OC | 43.5 | / | 35.2* | -8.3
Oc1ccc(/C=C/c2ccc3ccccc3n2)cc1 | / | -11.2 | / | /
O=C(c1ccco1)N1CCN(C(=O)N2c3ccccc3Sc3ccccc32)CC1 | 72.8 | -5.8 | -7.8 | 82.7*
COc1ccc(-n2c(C)c3c(OC)cccc(=O)c3c2C)cc1 | -3.1 | 56.3* | 8.2 | -6.5
O=S(=O)(c1cccc(-n2cnnn2)c1)N1CCOCC1 | 100.0* | / | ? | ?
Cc1cc(C(=O)Nc2nc3c(s2)CCCC3)no1 | -18.3 | 40.3* | / | 4.3
CCc1cc(OCCOCCN(C)C)ccc1Cl | / | 92.3* | / | /
CN(C(=S)Nc1ccccc1)c1ccccc1 | / | 0.8 | / | /
COc1ccc(-c2csc(/C=C/c3ccc4c(c3)OCO4)n2)cc1OC | / | -19.8 | / | /
CC(C)C(=O)Nc1ccc(-c2nc3cccnc3o2)cc1 | / | 83.7* | / | /
SMILES | TNFa cytotox | E-sel TNF inh | cytoskel mod | VCAM1 TNFa inh
CCCC(C(=O)NC1CCCC1)N(CCCN1CCOCC1)C(=O)c1snc(C(N)=O)c1N (centres undefined) | 38.2 | / | -19.0 | 78.3*
O=C(CSc1nc2ccccc2c(=O)n1-c1ccccc1)NCc1ccco1 | 88.2* | 10.2 | -26.8 | 42.5
COc1ccc(OCC2CNC(=O)O2)cc1 (centres undefined) | / | 96.0* | / | /
c1ccc(-n2c(-c3ccncc3)nnc2-c2ccco2)cc1 | -38.4 | -9.8 | 0.7 | -3.2
COc1ccc(C(=O)/C=C/c2ccc(F)cc2)c(OC(=O)c2ccc([N+](=O)[O-])cc2)c1 | -7.1 | 70.4* | -1.5 | -9.8
Cc1ccc(F)cc1NC(=O)C12CC3CC(C1)CC(n1cnc([N+](=O)[O-])n1)(C3)C2 | -18.4 | -19.7 | 13.9 | 14.1
CCN(/N=C/c1ccc(Cl)cc1)c1cc(=O)n(C)c(=O)[nH]1 | / | 62.3* | / | /
Cn1cc([N+](=O)[O-])c(C(=O)Nc2ccn(Cc3c(F)c(F)cc(F)c3F)n2)n1 | 2.0 | -0.7 | 10.8 | 12.5
Cc1noc(C)c1C(=O)NCCC1=CCCCC1 | -31.7 | 64.1* | -8.5 | -2.7
CCC(=O)OC1c2ccccc2C(=O)N1Cc1ccccc1 (centres undefined) | -1.7 | / | -15.6 | 3.8
N#CCc1ccc(NS(=O)(=O)c2cccs2)cc1 | / | 64.3* | / | /
COc1cccc(=O)c2c(C)oc(C)c12 | -0.4 | 6.6 | -2.9 | 10.6
Cc1ccccc1-c1nc(CN2CCC(C(=O)NCCCN3CC(C)CC(C)C3)CC2)c(C)o1 (centres undefined) | -8.1 | 17.5 | -36.2 | 42.8*
CCCn1c(N)c(CC)c(=O)[nH]c1=O | / | 38.9 | / | /
CCc1ccc(NS(=O)(=O)c2cc(OC)ccc2OC)cc1 | 80.8* | / | 9.4 | 39.7
